Source: ChEMBL document CHEMBL3988442, “University of Dundee, Small-Polar-MMV Screening Library” (2021)
Out of some 48,000 compounds screened, about 13,000 (27%) showed an effect of 50% or more. The list shows a part of the results.

What follows are molecules tested on Wolbachia pipientis (assay: Anti-Wolbachia Cell-Based Screen). Details: 5 µM.
Type: functional
Parameters: scale not given: in the data most compounds retested in dose-response had high values
`COc1ccc(C(C)NC(=O)NCCNc2ccccn2)c(OC)c1` (stereo unspecified) was tested, and the “Percent Effect” value was 23.68%.
In the case of `CS(=O)(=O)CCCN1CCN(C(C#N)c2ccccc2)CC1` (stereo unspecified), the “Percent Effect” value is reported as 95.09%.
In the case of `CC1(C(=O)N2CCOCC2)CN(Cc2ncc[nH]2)CCO1` (stereo unspecified), the “Percent Effect” value is reported as 90.74%.
`CN(C)C(=O)CNC(=O)c1nc2c(s1)CCCN2Cc1ccccc1` was tested, and the “Percent Effect” value was -13.23%.
`CNc1ccc(CC2CCCN(C(=O)c3cnc(C)nc3)C2)nn1` (stereo unspecified) was tested, and the “Percent Effect” value was 2.499%.
In the case of `CCN(CC)S(=O)(=O)N(CC)Cc1ccc2c(c1)OCCO2`, the “Percent Effect” value is reported as 92.18%.
For `O=C(Cc1ccsc1)NCC1Cn2nnc(-c3ccoc3)c2CO1` (stereo unspecified), the “Percent Effect” value was -0.8336%.
`CN(C)c1nc(N2CCCC2)nc2c1CCN(Cc1nccn1C)CC2.O=C(O)C(F)(F)F` was tested, and the “Percent Effect” value was 102.1%.
For `O=C(C1CC1)N1C[C@H]2CCCN(S(=O)(=O)c3ccc4c(c3)CCC4)[C@H]2C1`, the “Percent Effect” value was 109.7%.
In the case of `Cc1nc(CC(=O)NCCNc2nccc(C(F)(F)F)n2)cs1`, the “Percent Effect” value is reported as -6.146%.
In the case of `CCOC(=O)N1CCC(NCC2CCN(c3cnn(C)c(=O)c3)C2)CC1` (stereo unspecified), the “Percent Effect” value is reported as -6.682%.
`CNC(=O)[C@H]1C[C@@H]2CN(S(=O)(=O)c3ccc(F)cc3)C[C@@H]2N1C.O=C(O)C(F)(F)F` was tested, and the “Percent Effect” value was -8.738%.
`CC(C)C(=O)NC1CCCN(C(=O)c2ccccc2O)C1` (stereo unspecified) was tested, and the “Percent Effect” value was 105%.
With `Cc1cccc(N2CC[C@H]3CO[C@H](CN(C)Cc4ccco4)[C@H]3C2)n1` the “Percent Effect” value was 108.5%.
In the case of `Cc1ccc(N2CCC3(CCN(C(=O)C4CCOC4)CC3)CC2)nn1` (stereo unspecified), the “Percent Effect” value is reported as -12.92%.
With `CC(C)=CCN1CCc2onc(-c3ccc(F)c(F)c3)c2C1` the “Percent Effect” value was -6.636%.
With `C=C(C)COc1ccccc1CN1CCC(C(=O)NCC)C1` (stereo unspecified) the “Percent Effect” value was 91.68%.
With `CN(C)C1CCN(c2cc(-c3ccccc3)nc3ccnn23)C1` (stereo unspecified) the “Percent Effect” value was -6.733%.
`COCCc1noc(CN2CC(C)(c3ccccc3)CCC2=O)n1` (stereo unspecified) was tested, and the “Percent Effect” value was -4.269%.
With `CC(C)=CCCC(C)CN1CCC(n2cc(CO)nn2)CC1` (stereo unspecified) the “Percent Effect” value was -18.32%.
`CCc1n[nH]c(C2CN(C(=O)CCc3cccs3)CCO2)n1` (stereo unspecified) was tested, and the “Percent Effect” value was 3.606%.
In the case of `Cc1noc(C)c1CNC(=O)N1CCC(CO)CC1`, the “Percent Effect” value is reported as -12.65%.
In the case of `COCCCC1(CO)CCCN(CCS(C)(=O)=O)C1` (stereo unspecified), the “Percent Effect” value is reported as -5.665%.
With `COc1cc(F)ccc1N(C)Cc1ccncc1` the “Percent Effect” value was -8.772%.
In the case of `Cc1cc(N(Cc2cccnc2)C2CC2)n2nc(C(F)(F)F)nc2n1`, the “Percent Effect” value is reported as 19.73%.
With `CN(CCO)C[C@@H]1CN(C(=O)Cc2ccc3ccccc3c2)C[C@@H]1CO` the “Percent Effect” value was -10.71%.
In the case of `COCCNC(=O)C1CN(Cc2cccc(C)n2)Cc2ccnn2C1.O=C(O)C(F)(F)F.O=C(O)C(F)(F)F` (stereo unspecified), the “Percent Effect” value is reported as 6.488%.
`CC(C(=O)N1CCc2sccc2C1)N1CCC(S(N)(=O)=O)CC1` (stereo unspecified) was tested, and the “Percent Effect” value was 4.951%.
For `Cc1nc(CN2CCCC(NCCOCC(F)(F)F)C2)no1` (stereo unspecified), the “Percent Effect” value was -2.958%.
`Cc1ccc(CN2CC[C@H](c3nnc(COc4ccc(F)cc4)o3)C2)o1` was tested, and the “Percent Effect” value was -1.742%.
`Cc1csc(C2(NCc3nc(-c4ccco4)oc3C)CCCC2)n1` was tested, and the “Percent Effect” value was 21.68%.
For `Cn1ccc(CN2CCCN(c3nccs3)CC2)cc1=O`, the “Percent Effect” value was 11.25%.
For `CC(C)N(Cc1cccc(Cl)c1)Cc1nc2c(cnn2C)c(=O)[nH]1`, the “Percent Effect” value was 119.9%.
In the case of `CC(C)c1nn(CC(=O)N2CCCC2)c(=O)c2c1cnn2C(C)(C)C`, the “Percent Effect” value is reported as 46.37%.
In the case of `CCCc1nc(C(=O)N(C)Cc2cnn(-c3cccc(OC)c3)c2)cs1`, the “Percent Effect” value is reported as -14.16%.
In the case of `CCCNC(=O)c1cc2c(c3ccccc3n2C)n1C(=O)N(C)C`, the “Percent Effect” value is reported as -57.33%.
In the case of `C1CC(CN2C[C@H]3CC[C@@H]2CN(Cc2noc(C4CCCC4)n2)C3)C1`, the “Percent Effect” value is reported as -8.86%.
`COCc1ccc(C(=O)N2CCN(CCS(C)(=O)=O)CC2)cc1` was tested, and the “Percent Effect” value was 1.51%.
In the case of `Cl.c1nc(CCC2CCCN2)cc(N2CCCCCC2)n1` (stereo unspecified), the “Percent Effect” value is reported as 105.3%.
With `c1cnn(CCNCc2csc(-c3ccc4c(c3)OCO4)n2)c1` the “Percent Effect” value was -13.49%.
With `CCc1ncc2c(n1)CN(C(=O)CNC(=O)C(C)C)C2` the “Percent Effect” value was -10.3%.
For `CCN1c2ccc(-c3cncn3CCCn3ccnc3C)cc2CC1C.Cl` (stereo unspecified), the “Percent Effect” value was 77.37%.
In the case of `CS(=O)(=O)N[C@H]1COC[C@@H]2CN(Cc3ccco3)C[C@@H]21`, the “Percent Effect” value is reported as 102.8%.
With `CC(C)C(=O)N1CCC(Cc2nccnc2Nc2ccccn2)CC1` the “Percent Effect” value was 100.8%.
`CC(C)c1ccc(CC2(C)Cc3cc(CC(=O)O)ccc3O2)cc1` (stereo unspecified) was tested, and the “Percent Effect” value was 103.5%.
With `O=C(NC[C@H]1OC[C@@H](NCc2ccc(F)cc2)[C@@H]1O)c1ccncc1` the “Percent Effect” value was -2.517%.
`O=C(O)c1cc2c(nc1O)CC(c1cccc(Cl)c1)CC2=O` (stereo unspecified) was tested, and the “Percent Effect” value was 8.981%.
In the case of `Cc1ccsc1C(=O)N1CCc2ncc(Cn3cccn3)n2CC1`, the “Percent Effect” value is reported as -18.82%.
With `COc1ccccc1CN(Cc1cccnc1)CC1CCCO1.O=C(O)CC(O)(CC(=O)O)C(=O)O` (stereo unspecified) the “Percent Effect” value was 117.4%.
In the case of `CC(=O)NC1CCCN(C(=O)Nc2nnc(C(C)C)s2)C1` (stereo unspecified), the “Percent Effect” value is reported as -25.39%.
With `CC(C)(CO)Nc1cc(-c2cn[nH]c2)ncn1.Cl` the “Percent Effect” value was 116.8%.
